Assay results taken from PubChem BioAssay (NCI).
About 83,000 compounds went through this panel and 20% of them were active in at least one assay; those are over-represented in the sample as a whole.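 96-well plates, one dose, 48 hours. Percent growth reported; active if below 10.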 Values without a mark were called inactive. Activity calls are given as the source filed them.

System: OVCAR-8 ovarian
Assay: NCI-60 one-dose screen, 48 h (100 = growth as untreated, 0 = no growth, -100 = all killed)
Details: 10 µM unless noted
Method: Growth inhibition of the OVCAR-8 human tumor cell line is measured as a screen for anti-cancer activity. Cells are grown in 96 well plates and exposed to the test compound for 48 hours. Compounds are tested at a single concentration, which is 10^-5 M for most compounds. The reported endpoint is percent growth (GI% or GIPRCNT), where numbers from 0 - 100% represent growth inhibition, and numbers from -100% - 0 represent cell death. For example, a value of 40 represents 60% growth inhibition. A value of 0 means no net growth occurred over the course of the experiment. A value of -40 indicates 40% of cells at the beginning of the experiment died by the end of the experiment. A value of -100 means all cells are dead at the end of the experiment.
NCI-60 Human Tumor Cell Lines Screen was performed using the standard one-dose NCI protocol, which is described in more detail at https://dtp.cancer.gov/discovery_development/nci-60/default.htm.
Compounds with GIPRCNT values below 10 were considered active. Activity score was based on GIPRCNT using the following formula: […]
Score is 0 for GIPRCNT values of 100 or above, 50 for GIPRCNT values of 0, and 100 for GIPRCNT values of -100.

Compared with `Cc1ccccc1NC(=O)CN(C)C`, `Cc1nc(-c2ccccc2)cc2c(O)c(C(=O)N/N=C/c3ccc(N(C)C)cc3)[nH]c(=O)c12` is lower in growth: 108% for the first, 67.3% for the second.

First: Cc1cccc(-c2cc(O)c(C(=O)N3CCOCC3)s2)c1
Second: CCCCOC(=O)c1ccc(NC(=O)C(C)N2CCOCC2)cc1 (stereo not given)
The growth of the first is lower: 46% for the first, 95.6% for the second.

Going from `CCCCCCCCn1cc(C2=C(c3coc4ccc(OC)cc34)C(=O)NC2=O)c2ccccc21` to `COc1cc2oc(-c3cccc(C(=O)Nc4ccc(C)cc4)c3)cc(=O)c2c(OC)c1OC`, the growth falls from 94.2% to 33.3%.

Going from `N#Cc1c(N)nc2c(nnn2-c2cccc(Br)c2)c1N` to `N#C/C(=C\c1ccc(Br)cc1)n1nnc2cc(Cl)c(Cl)cc21`, the growth falls from 93.8% to 22.2%.

Going from `COc1ccc(/C(C)=C(\c2ccc(Cl)cc2)c2ccc(OCCN3CCCCCC3)cc2)cc1F` to `COc1ccc(NC(=O)C(=O)c2c[nH]c3ccc(F)cc23)cc1`, the growth rises from 63.7% to 99%.

Compared with `CN(C)c1ccc2cc(-c3ccccc3F)c(N)nc2c1`, `Cc1nc(Nc2ccc(N)cc2)c2ccccc2n1` is higher in growth: 22.6% for the first, 95.3% for the second.

Compared with `NC(N)=N/N=C/c1ccc(Br)cc1`, `O=C1Nc2ccccc2/C1=N/N=C/c1ccsc1` is higher in growth: 78.9% for the first, 102% for the second.

Compared with `COc1cc(-c2cc(-c3ccc(Nc4nc(Nc5ccccc5)nc(Nc5ccc(Cl)cc5)n4)cc3)nc(N)n2)cc(OC)c1OC`, `O=c1cc(-c2ccc(OCc3ccccc3)cc2)oc2c(I)c(OCc3ccccc3)cc(OCc3ccccc3)c12` is higher in growth: 60.1% for the first, 99.6% for the second.

Going from `Cc1cc(-c2ccc(N(C)C)cc2)c2sc(=O)[nH]c2n1` to `CC(=O)Nc1cccc(C2=CC(c3ccc(C)cc3)n3ncnc3N2)c1` (stereo not given), the growth rises from 76.9% to 101%.

First: Cc1nn(-c2ccccc2)c2c1C(c1ccc([N+](=O)[O-])cc1)C(C#N)=C(N)O2 (stereo not given)
Second: COc1ccc(/C=C(\C#N)n2nnc3ccccc32)cc1
The growth of the first is higher: 90.9% for the first, 19.6% for the second.

Compared with `COC(=O)c1ccc(CSc2nnc(-c3ccncc3)o2)cc1`, `CC(c1ccc(-n2cccn2)cc1)c1cnc(N2CCc3ccc(C(N)=O)cc3C2)s1` (stereo not given) is lower in growth: 101% for the first, 34.9% for the second.

Going from `CCn1c(Sc2nnc(NC(=O)CSC(=S)N3CCCCC3)s2)nc2c1c(=O)n(C)c(=O)n2C` to `CCOc1ccc(-c2nc3ccc(-c4nc5ccc(N6CCN(C)CC6)cc5[nH]4)cc3[nH]2)cc1OCC`, the growth falls from 92.8% to 14.8%.

First: CN1CCN(C2=C(Cl)C(=O)c3ccccc3C2=O)CC1
Second: O=S(=O)(Nc1ccsc1-c1nc(-c2ccccc2)no1)c1cc(Cl)cc(Cl)c1
The growth of the first is lower: 67.1% for the first, 92.4% for the second.

First: CCN(CC)CCCNC(=O)c1ccc(N)cc1O
Second: CSc1ccc(Cl)c(C(=O)Nc2sccc2C(N)=O)c1
The growth of the first is higher: 103% for the first, 94.4% for the second.

Going from `Cc1cn(C2CCCCC2)c(=O)[nH]c1=O` to `COC1=CC(c2ccc[nH]2)=N/C1=C\c1[nH]c(C)c(C(=O)OCCn2cc(CCC[C@@H]3Cc4cc(O)ccc4C4CC[C@]5(C)[C@@H](O)CC[C@H]5C43)nn2)c1C` (stereo not given in full), the growth falls from 106% to 96.3%.

First: O=[N+]([O-])c1cccc(/C=C/c2ccccn2)c1
Second: O=S(=O)(NCCNc1cc(-c2c(-c3cccc(O)c3)nc3sccn23)ccn1)c1ccc(Cl)cc1
The growth of the first is higher: 86.2% for the first, 51.1% for the second.

First: Cc1nc2ccc(C(=O)NCc3cc(C(=O)O)c(C)o3)cc2nc1C
Second: C=C1c2c(C)nn(-c3ccc(O)cc3)c2N(C)C23C[C@@H]1C1(C)c4c(C)nn(-c5ccc(O)cc5)c4N(C)C(C)(C[C@H]12)C3 (stereo not given in full)
The growth of the first is higher: 96.6% for the first, 27.8% for the second.

For `O=C(NCCOCCOCCOCCNC(=O)c1cc2c(o1)C(=O)c1ccccc1C2=O)NC12CC3CC(CC(C3)C1)C2`, the growth was 1.25% (active).
`N=C(N)c1ccc(-c2ccc(-c3ccc(Cl)cc3Cl)o2)cc1` was tested, and the growth was -23.5% (active).
For `O[C@H]1CO[C@H]2[C@@H]1OC[C@@H]2Oc1ccc(Nc2ccnc(Nc3ccc(O[C@H]4CO[C@H]5[C@@H]4OC[C@@H]5O)c(Cl)c3)n2)cc1Cl`, the growth was 7.77% (active).
In the case of `CN(C)CCCCNc1ccc(NCCCCN(C)C)c2c1C(=O)c1c(O)ccc(O)c1C2=O`, the growth is reported as -73.1% (active).
For `C[C@H]1[C@H](C)CC[C@]2(C(=O)N3CCN(C)CC3)CC[C@]3(C)C(=CC[C@@H]4[C@@]5(C)C/C(=C/c6cccnc6)C(=O)C(C)(C)[C@@H]5CC[C@]43C)[C@H]12`, the growth was -76.2% (active).
`COc1ccc(C2CC(c3ccc4ccccc4c3)=NN2c2nc(O)c(C3=c4cc(Cl)ccc4=NC3=O)s2)cc1` (stereo not given) was tested, and the growth was -16.1% (active).
